Screening data from PubChem BioAssay.
The list is not random: actives were taken first. Their share in the collection is about 6.1%.
DRD3 antagonist – D3 dopamine receptor (human) antagonism; max response, negative = inhibition, %; AID 652054; P35462; actives 2.5% (n = 360,000); D3R cells, DiscoveRx beta-arrestin luminescence, antagonist mode; active compounds read low; in the data active = max response below about -50%; note: % is set by controls: 0 for no effect and ±100 for the full control effect
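Cells plated overnight at 1500 cells/well, then exposed to library compounds with dopamine controls for 90 minutes at 37 degrees C. DiscoveRx reagent added for 30–60 minutes at room temperature; luminescence read, quantitative HTS format.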
D1 ag – human D1 receptor agonism; P21728; HEK293 T-REx D1 cells, calcium flux, agonist mode; activation, % at 2 µM; actives 1% (n = 360,000); in the data active = activation above about 30%; note: 0% is about no effect
Target sequence (P21728 whole entry, looked up): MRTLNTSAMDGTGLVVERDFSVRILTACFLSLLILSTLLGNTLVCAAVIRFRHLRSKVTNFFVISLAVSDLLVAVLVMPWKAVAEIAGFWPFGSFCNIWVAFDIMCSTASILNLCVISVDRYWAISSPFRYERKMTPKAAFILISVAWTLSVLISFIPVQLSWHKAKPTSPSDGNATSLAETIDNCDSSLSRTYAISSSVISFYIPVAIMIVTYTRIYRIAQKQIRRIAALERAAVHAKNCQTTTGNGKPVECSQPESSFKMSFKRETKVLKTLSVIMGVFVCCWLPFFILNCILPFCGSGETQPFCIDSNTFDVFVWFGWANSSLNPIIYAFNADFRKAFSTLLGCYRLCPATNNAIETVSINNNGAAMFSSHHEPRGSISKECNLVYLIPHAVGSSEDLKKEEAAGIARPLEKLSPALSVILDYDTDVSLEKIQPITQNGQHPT
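Tetracycline-induced HEK293 TREx D1 cells, force-coupled to calcium signalling, were dye-loaded with a no-wash calcium kit. Compound was pin-added after a 10 s baseline. Fluorescence was read kinetically at 1 cycle/s for 180 s, with calcium rises flagged as agonism.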
D3 ag – D3 dopamine receptor (human) agonism; P35462; D3R DiscoveRx beta-arrestin cells, luminescence, 90 min; max activation, %; actives 0.58% (n = 410,000); in the data active = max activation above about 30%; note: 0% is about no effect
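Agonist-mode cell screen: cells plated at 1500/well and incubated overnight at 37 °C, then exposed to library compounds for 90 min at 37 °C. Detection reagent was added for 30–60 min at room temperature, and luminescence was read.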
D1 potentiator – human D1 dopamine receptor positive modulation; HEK293 TREx D1 cells, calcium flux, dopamine EC20 potentiation; potentiation, % at 10 µM; actives 0.036% (n = 360,000); in the data active = potentiation above about 30%; note: 0% is about no effect
D1 antagonist – blocks dopamine activation of the human D1 receptor. P21728. HEK293 TREx D1 cells, calcium flux, dopamine EC80; active compounds read low. activity change, negative = inhibition, % at 10 µM. actives 3.2% (n = 360,000). AID 504652; in the data active = activity change below about -30%; note: % is set by controls: 0 for no effect and ±100 for the full control effect
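Antagonism measured as reduced calcium response to an EC80 dopamine addition following 180 s compound pre-read; cells were inducible HEK293 Trex D1 plated overnight at 30 C, read kinetically at 1 cycle/sec.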
* hit, by the source's call.

For COc1ccccc1N1C(=O)C2C(C(=O)c3ccccc3)=NN(c3ccc(Br)cc3)C2C1=O (stereo not given) the results were DRD3 antagonist -12, D1 ag 35*, D3 ag -7, D1 potentiator -2 and D1 antagonist 5.
Screening Cc1ccc(-n2c(Cc3ccccc3)nnc2SCc2nc(-c3cccs3)no2)cc1C returned D1 ag 14, D3 ag -13, D1 potentiator -2 and D1 antagonist -18.
COc1ccc(-c2n(CC(=O)OC3CC(C)CCC3C(C)C)c3ccccc3[n+]2C)cc1 (stereo not given) was read as DRD3 antagonist -86*, D1 ag 3, D3 ag -27, D1 potentiator 6 and D1 antagonist 17.
For O=[N+]([O-])c1cc([N+](=O)[O-])c2cc3ccccc3nc2c1 the results were DRD3 antagonist -80*, D1 ag 3, D3 ag -28, D1 potentiator 5 and D1 antagonist 1.
Screening COc1ccc(CNc2ncnc3c2[nH]c2ccccc23)cc1 returned DRD3 antagonist -5, D1 ag 33*, D3 ag -5, D1 potentiator -2 and D1 antagonist -42*.
`CCCC(=O)NC(=S)Nc1ccccc1N1CCOCC1` gave DRD3 antagonist 1, D1 ag 1, D3 ag 2, D1 potentiator 0 and D1 antagonist -2.
